The results in this text go back to PubChem BioAssay.

A short description of this assay: JC-1 mitochondrial signal, unstimulated myeloma cells – cell-based, JC-1 fluorescence, RPMI8226, 24 h, 100 nL compound, profiling panel (AID 1169). Note: test concentration not given here. Particulars: JC-1 mitochondrial potential fluorescence, higher = more signal.
As to `COC(=O)[C@H](C)NC(=O)CCC1CC(OC(=O)NCc2cccc3ccccc23)CC2(CCCC(COC(=O)NCc3ccccc3)O2)O1` (stereo partly specified), the z-score was found to be 0.662.

Molecule `O=C1CCCC=C1C(O)C1CCCCC1` (stereo unspecified) had a z-score of -0.121.

Regarding `COc1ccc(COC(=O)NN=C2C[C@@H](O)[C@@H](O)[C@@H]3[C@@H]4C(=O)N(Cc5ccccc5)C(=O)[C@@H]4CC[C@@H]23)cc1`, the z-score amounted to 0.76.

With `CO[C@H]1COC(=O)CC=C[C@H](C)[C@H](OC)COC(=O)[C@@H](C)NC(=O)CC=C[C@@H]1C`, the z-score was -0.283.

The molecule `CC(C)CON=C1[C@H]2CCn3c(=O)n(C)c(=O)n3[C@H]2[C@H](O)[C@@H]2O[C@H]12` displayed a z-score of -0.581.

Regarding `CCOC(=O)CCN1C(=O)[C@H]2[C@H]3[C@H](O)[C@H](O)CC(=NOCC=C(C)CCC=C(C)C)[C@@H]3CC[C@H]2C1=O`, the z-score is -0.225.

In turn, `CC[C@@H](c1ccccc1)n1c(=O)n2n(c1=O)[C@H]1[C@H](O)[C@@H]3O[C@@H]3C(=NOCc3ccccc3)[C@H]1CC2` gave a z-score of -1.05.

As to `CC(CCN1CCCc2nc(C)c(C)cc21)=NO[C@@H](C)c1cn([C@H](CO)Cc2ccccc2)nn1`, the z-score was -0.0733.

In the case of `COC(=O)[C@H](C)NC(=O)CCC1CC(OC(=O)NCCc2ccc(F)cc2)CC2(CCCC(COC(=O)NCC3CCCCC3)O2)O1` (stereo partly specified), the z-score turned out to be 0.785.

As for `CCOC(=O)[C@H](Cc1ccccc1)NC(=O)CCC1CC(OC(=O)NCc2ccc3c(c2)OCO3)CC2(CCCC(COC(=O)NCCCN3CCCC3=O)O2)O1` (stereo partly specified), the z-score came to 0.517.

On to `CC(CCC(=O)OC[C@H]1O[C@H](C#Cc2ccccc2)C=C[C@@H]1Oc1ccc(C)cc1)=NOC[C@@H](C)[C@H](OCc1ccccc1)C(C)C`, for which the z-score amounted to 1.06.

For the molecule `CCN1C(=O)[C@H]2[C@H]3[C@H](O)[C@H](O)CC(=NOC[C@@H](O)[C@H]4O[C@@H]5OC(C)(C)O[C@@H]5[C@H]4O)[C@@H]3CC[C@H]2C1=O`, the z-score came out at 0.71.

`CC(C)CON=C1C[C@@H](O)[C@@H](O)[C@@H]2[C@@H]3C(=O)N(Cc4ccc5c(c4)OCO5)C(=O)[C@@H]3CC[C@@H]12` registered a z-score of 0.492.

Molecule `C=CC[C@@H]1C=C[C@H](ON=C2C[C@@H](O)[C@@H](O)[C@@H]3[C@@H]4C(=O)N(CC)C(=O)[C@@H]4CC[C@@H]23)[C@@H](CO)O1` had a z-score of 0.216.

Molecule `CO[C@H]1COC(=O)CCC[C@H](C)[C@H](OC)COC(=O)CC=C[C@@H]1C` came in with a z-score of 0.226.

In turn, `COc1ccc2c(c1)O[C@@H](c1cccc(C(F)(F)F)c1)[C@H](O)C2=O` had a z-score of -0.239.

Consider `CC(CCN1CCCc2nc(C)c(C)cc21)=NOC[C@@H](O)COCc1ccco1`, for which the z-score stood at 0.0583.

Consider `CCN1C(=O)[C@H]2[C@H]3[C@H](O)[C@H](O)CC(=NO[C@@H]4O[C@H](CO)[C@@H](O)[C@H](O)[C@H]4O)[C@H]3CC[C@H]2C1=O`, for which the z-score worked out at 0.0397.

`CCOC(=O)[C@H](CC(C)C)NC(=O)CCC1CC(OC(=O)NCc2ccc3c(c2)OCO3)CC2(CCCC(COC(=O)NCCOc3ccccc3)O2)O1` (stereo partly specified): the z-score was -0.879.

`O=C1C2=CC[C@H]3C(=O)N(c4ccc(F)cc4F)C(=O)[C@H]3[C@H]2[C@H](O)[C@@H]2O[C@H]12` yielded a z-score of 0.0423.

The molecule `CC(=O)OC[C@H]1O[C@H](C#CCCc2ccccc2)C=C[C@@H]1OC(C)=O` gave a z-score of -0.353.

`CC(C)=NOC(C)CN1CCCc2nc(C)c(C)cc21` (stereo unspecified) registered a z-score of -0.416.

`COC(=O)[C@H](C)NC(=O)CCC1CC(OC(=O)NCc2cccc3ccccc23)CC2(CCCC(COC(=O)NCCOc3ccccc3)O2)O1` (stereo partly specified): the z-score was -0.458.

With `C[C@@H]1CC[C@@H](C(=O)O)N[C@H]1c1cccc(N2CCOCC2)c1`, the z-score is -0.157.

As for `COC(=O)[C@@H]1CC[C@H](C)[C@@H](c2ccc(Br)cc2)N1C[C@H](O)CN=[N+]=[N-]`, the z-score is -0.443.

For the molecule `CCOC(=O)[C@H](Cc1ccccc1)NC(=O)CCC1CC(OC(=O)NCCc2ccc(F)cc2)CC2(CCCC(COC(=O)NCc3cccc(C(F)(F)F)c3)O2)O1` (stereo partly specified), the z-score amounted to 0.562.

As for `COc1cccc([C@H]2Oc3ccc(OC)cc3C(=NOCC[C@@H]3C=C[C@H](OC(C)=O)[C@@H](COC(C)=O)O3)[C@@H]2O)c1`, the z-score is -0.209.

Regarding `CC(=O)OC[C@H]1O[C@H](CC=NO[C@@H](C)c2cc(-c3c(C)cc(C)cc3C)no2)C=C[C@@H]1OC(C)=O`, the z-score is 0.774.

`CCOC(=O)NN=C1C[C@@H](O)[C@@H](O)[C@@H]2[C@@H]3C(=O)N(c4ccc(F)cc4F)C(=O)[C@@H]3CC[C@H]12` registered a z-score of 0.14.

In turn, `O=C1[C@H]2[C@H]3[C@H](O)[C@H](O)CC(=NO[C@@H]4O[C@H](CO)[C@@H](O)[C@H](O)[C@H]4O)[C@H]3CC[C@H]2C(=O)N1C[C@@H]1CCCO1` showed a z-score of 0.39.

Molecule `CCOC(=O)[C@H](Cc1ccccc1)NC(=O)CCC1CC(OC(=O)NCCc2ccc(F)cc2)CC2(CCCC(COC(=O)NCCC(C)C)O2)O1` (stereo partly specified) yielded a z-score of -0.353.

Molecule `CO[C@H]1COC(=O)[C@H](C)COC(=O)[C@@H](OCc2ccccc2)C=C[C@@H]1C` displayed a z-score of -0.177.

In turn, `O=C1[C@H]2[C@H]3[C@H](O)[C@H](O)CC(=NOC[C@@H](O)COCc4ccco4)[C@@H]3CC[C@H]2C(=O)N1Cc1ccccc1` displayed a z-score of -0.271.

Molecule `CC(C)=CCCC(C)=CCON=C1C[C@@H](O)[C@@H](O)[C@@H]2[C@@H]3C(=O)N(Cc4ccc5c(c4)OCO5)C(=O)[C@@H]3CC[C@H]12` showed a z-score of -0.655.

With `COC(=O)[C@H](C)NC(=O)CC=C[C@@H](C)[C@@H]1C=C[C@H](O)[C@@H](CO)O1`, the z-score was found to be 0.685.

The molecule `COc1ccc(COC(=O)NN=C2C[C@@H](O)[C@@H](O)[C@@H]3[C@@H]4C(=O)N(C[C@@H]5CCCO5)C(=O)[C@@H]4CC[C@@H]23)cc1` came in with a z-score of -0.252.
